This note sets out measurements from PubChem BioAssay.

Unmarked numbers belong to inactive results. Records with an inconclusive call do not appear. Calls of active or inactive are those of the source.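 Rule for the calls, unless noted: active = inhibition over a set limit, the all-compound mean plus 3 SD, in both replicate runs; inconclusive = over that limit in just one replicate run; inactive = at or under that limit in both runs.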

As a reminder, the viability is a read-out of living cells in per cent, often relative to untreated cells. The term inhibition denotes the change of the read-out against control, counted positive when it falls.

The first test in a line: viability of PTEN-null HCT116 cells – cell-based, HCT116 clonal line, CellTiter-Glo, pilot screen (AID 824;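 active = viability at or below 27.92% in each of two runs, the all-compound median minus 4 SD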;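 note: 0% = 20 µM Hyamine control and 100% = vehicle cell control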). The note with it: HCT116 PTEN-deleted viability, 60 h, at 10 µM, hits give low values. (In ATP-based viability assays light output follows the ATP content of the culture.)
Regarding `CSc1ccc(S(=O)(=O)N2CCN(Cc3ccc4c(c3)OCO4)CC2)cc1`, the viability was 86.3%.
Consider `Cc1ccc(F)c(NC(=O)C2CCCCC2C(=O)O)c1` (stereo not drawn), for which the viability is 94%.
Regarding `CC(=O)c1sc(NC(=O)c2ccco2)nc1-c1ccccc1`, the viability is 87.7%.
For the compound `CCn1c(C(C)NC(=O)Cc2ccccc2)nc2ccccc21` (stereo not drawn), the viability was 96%.
For the compound `CCOC(=O)N1CCN(C(=O)Cn2ncc3ccccc32)CC1`, the viability was 89.4%.
`CCCCCn1c(CNC(=O)CCC)nc2ccccc21`: the viability was 96.4%.
On to `COc1ccc(-n2ncc3c(N4CCCCC4)ncnc32)cc1`, for which the viability is 57.1%.
For `O=C(c1cccc(S(=O)(=O)N2CCCC2)c1)c1cccc(S(=O)(=O)N2CCCC2)c1`, the viability is 56.5%.
As for `CC(C)Cc1nnc(NC(=O)CCN2C(=O)c3ccccc3C2=O)s1`, the viability is 98.4%.
As for `Cc1cc(C)c(S(=O)(=O)N2CCN(CCO)CC2)c(C)c1`, the viability is 97.4%.
For `CCOC(=O)c1nn(-c2ccc3c(c2)CCN3C(C)=O)cc1O`, the viability is 92.7%.
`CCN1CCN(C(c2ccccc2)c2sc3nc(C)nn3c2O)CC1` (stereo not drawn): the viability is 101%.
Consider `Cc1ccc(O)c(-c2cc(C(F)(F)C(F)F)nc(-c3ccccc3)n2)c1`, for which the viability was 73%.
On to `COc1ccc(CN2CCCCC2C(=O)Nc2ccc(OC)c(OC)c2)cc1OC` (stereo not drawn), for which the viability is 93.3%.
The same measure, in the same setting: then `CCC(Sc1nncn1C)C(=O)Nc1nnc(-c2ccccc2Cl)s1` (stereo not drawn), with 92.5%.
Same read-out and setting: to `COc1ccc(S(=O)(=O)NCC2CCC(C(=O)N3CCC4(CC3)OCCO4)CC2)cc1` (stereo not drawn) belongs 90.6%; to `NC(=O)c1ccsc1NC(=O)c1ccco1`, 99%.
Turning to `Cc1c(NC(=O)c2ccc3c(c2)OCO3)c(=O)n(-c2ccccc2)n1C`, the viability was 101%.
In the case of `CCN1CCCC1CNC(=O)c1cc2c(-c3ccc(Cl)cc3)nn(C)c2s1` (stereo not drawn), the viability is 2.04% (active).
As to `COc1cc(OC)c(Nc2cc(C)nc3nc(C)nn23)cc1Cl`, the viability is 104%.
On the same count and under the same terms, to `O=C(O)COc1ccc2c(c1)OCCO2` belongs 107%; to `COc1cc2c(C(=O)NCc3ccccn3)cn(CC(C)C)c(=O)c2cc1OC`, 92.4%.
On the same count and under the same terms, then `COc1cccc(N(CC(=O)Nc2cccc(F)c2)S(C)(=O)=O)c1`, with 97.5%.
Still for that read-out and setting: to `O=C(C1CCN(S(=O)(=O)c2cccc3cccnc23)CC1)N1CCN(C2CCCC2)CC1` belongs 99.2%.
Turning to `CCC(=O)N1C(C(=O)O)CSC1c1ccc(OC)cc1` (stereo not drawn), the viability is 93.5%.
`c1ccc(OCCSc2ncnc3nc[nH]c23)cc1`: the viability was 87.4%.
As to `Cc1onc(-c2ccccc2Cl)c1C(=O)NCc1ccc2c(c1)cc(C)n2C`, the viability is 84.6%.
On to `CN(C)c1nc(Oc2ccc(C(=O)OCC(=O)Nc3ccccc3)cc2)nc(N(C)C)n1`, for which the viability was 94.3%.
As to `Cc1c(/C=N/n2cnnc2)c2ccccc2n1C`, the viability is 95.3%.
Regarding `CCOC(=O)CSc1ccc2nnc(-c3ccccc3)n2n1`, the viability is 93.5%.
Take `O=C(Oc1ccccc1)N1CCN(c2ccc(F)cc2)CC1`: the viability is 85.5%.
In the case of `Cc1cc(Nc2cccc(C)c2C)n2nc(C)nc2n1`, the viability was 98.3%.
Regarding `COc1ccc(N=C2SC(C(=O)O)CC(=O)N2C)cc1` (stereo not drawn), the viability was 101%.
On to `CC(CCc1ccccc1)C(=O)NO` (stereo not drawn), for which the viability is 91.6%.
Consider `Cc1cc(=O)[nH]c(SCc2cc(Cl)ccc2OC(F)F)n1`, for which the viability is 92.1%.
As for `COc1ccc(OC)c(S(=O)(=O)n2nc(-c3ccccc3)cc2N)c1`, the viability is 103%.
Same read-out and setting: then `O=C(NCc1cn2ccccc2n1)c1ccc(Br)o1`, with 92.3%.
Still for that read-out and setting: to `COc1ccc(N2CCN(C(=O)c3ccc(CS(=O)(=O)c4ccc(OC)cc4)o3)CC2)cc1` belongs 79.2%.
Consider `COc1ccc(OC)c(NC(=O)CSc2nnc(Cn3c(=O)sc4ccccc43)n2C)c1`, for which the viability is 86.5%.

Another test can be described thus: RAM pathway blockade in budding yeast – dse1pr::URA3 reporter, 5-FOA selection, pilot screen (AID 869).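 Note: 0% = DMSO wells with no growth and 100% = 10 µM 1-NA-PP1 with full growth; RAM network block rescues cells from 5-FOA so hits raise OD615 growth.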 The conditions noted are these: S. cerevisiae dse1pr::URA3 5-FOA growth, OD615, 2 d; at 10 µM; hits give high values; strain carries analog-sensitive mutant Cbk1 kinase.
Regarding `CSc1ccc(S(=O)(=O)N2CCN(Cc3ccc4c(c3)OCO4)CC2)cc1`, the inhibition is 0.865%.
Consider `Cc1ccc(F)c(NC(=O)C2CCCCC2C(=O)O)c1` (stereo not drawn), for which the inhibition is 0.145%.
On to `CC(=O)c1sc(NC(=O)c2ccco2)nc1-c1ccccc1`, for which the inhibition is 1.87%.
Take `CCn1c(C(C)NC(=O)Cc2ccccc2)nc2ccccc21` (stereo not drawn): the inhibition is 1.83%.
Take `CCOC(=O)N1CCN(C(=O)Cn2ncc3ccccc32)CC1`: the inhibition was 3.38%.
Regarding `CCCCCn1c(CNC(=O)CCC)nc2ccccc21`, the inhibition was 2.5%.
The same measure, in the same setting: to `COc1ccc(-n2ncc3c(N4CCCCC4)ncnc32)cc1` belongs 1.78%; to `O=C(c1cccc(S(=O)(=O)N2CCCC2)c1)c1cccc(S(=O)(=O)N2CCCC2)c1`, 1.09%; to `CC(C)Cc1nnc(NC(=O)CCN2C(=O)c3ccccc3C2=O)s1`, 1.21%.
For the compound `Cc1cc(C)c(S(=O)(=O)N2CCN(CCO)CC2)c(C)c1`, the inhibition was 1.64%.
On to `CCOC(=O)c1nn(-c2ccc3c(c2)CCN3C(C)=O)cc1O`, for which the inhibition was 0.375%.
On to `CCN1CCN(C(c2ccccc2)c2sc3nc(C)nn3c2O)CC1` (stereo not drawn), for which the inhibition was 1.31%.
Regarding `Cc1ccc(O)c(-c2cc(C(F)(F)C(F)F)nc(-c3ccccc3)n2)c1`, the inhibition was 2.58%.
On the same count and under the same terms, to `COc1ccc(CN2CCCCC2C(=O)Nc2ccc(OC)c(OC)c2)cc1OC` (stereo not drawn) belongs 0.01%; to `CCC(Sc1nncn1C)C(=O)Nc1nnc(-c2ccccc2Cl)s1` (stereo not drawn), 1.72%; to `COc1ccc(S(=O)(=O)NCC2CCC(C(=O)N3CCC4(CC3)OCCO4)CC2)cc1` (stereo not drawn), 0.81%.
As for `NC(=O)c1ccsc1NC(=O)c1ccco1`, the inhibition is 1.1%.
For `Cc1c(NC(=O)c2ccc3c(c2)OCO3)c(=O)n(-c2ccccc2)n1C`, the inhibition was 0.345%.
As to `CCN1CCCC1CNC(=O)c1cc2c(-c3ccc(Cl)cc3)nn(C)c2s1` (stereo not drawn), the inhibition is 1.31%.
On to `COc1cc(OC)c(Nc2cc(C)nc3nc(C)nn23)cc1Cl`, for which the inhibition is 3.52%.
In the case of `O=C(O)COc1ccc2c(c1)OCCO2`, the inhibition is 1.04%.
As for `COc1cc2c(C(=O)NCc3ccccn3)cn(CC(C)C)c(=O)c2cc1OC`, the inhibition was 1.55%.
As to `COc1cccc(N(CC(=O)Nc2cccc(F)c2)S(C)(=O)=O)c1`, the inhibition is 0.965%.
Regarding `O=C(C1CCN(S(=O)(=O)c2cccc3cccnc23)CC1)N1CCN(C2CCCC2)CC1`, the inhibition is 0.96%.
For `CCC(=O)N1C(C(=O)O)CSC1c1ccc(OC)cc1` (stereo not drawn), the inhibition was 1.16%.
On the same count and under the same terms, then `c1ccc(OCCSc2ncnc3nc[nH]c23)cc1`, with 1.73%; and `Cc1onc(-c2ccccc2Cl)c1C(=O)NCc1ccc2c(c1)cc(C)n2C`, with 1.93%; and `CN(C)c1nc(Oc2ccc(C(=O)OCC(=O)Nc3ccccc3)cc2)nc(N(C)C)n1`, with 2.15%.
For the compound `Cc1c(/C=N/n2cnnc2)c2ccccc2n1C`, the inhibition is -0.13%.
On the same count and under the same terms, then `CCOC(=O)CSc1ccc2nnc(-c3ccccc3)n2n1`, with 1.15%; and `O=C(Oc1ccccc1)N1CCN(c2ccc(F)cc2)CC1`, with 0.665%; and `Cc1cc(Nc2cccc(C)c2C)n2nc(C)nc2n1`, with 1.25%.
On to `COc1ccc(N=C2SC(C(=O)O)CC(=O)N2C)cc1` (stereo not drawn), for which the inhibition was 0.35%.
Consider `CC(CCc1ccccc1)C(=O)NO` (stereo not drawn), for which the inhibition was 0.87%.
As for `Cc1cc(=O)[nH]c(SCc2cc(Cl)ccc2OC(F)F)n1`, the inhibition is 1.62%.
Consider `COc1ccc(OC)c(S(=O)(=O)n2nc(-c3ccccc3)cc2N)c1`, for which the inhibition was 0.795%.
Same read-out and setting: then `O=C(NCc1cn2ccccc2n1)c1ccc(Br)o1`, with 2.42%.
Turning to `COc1ccc(N2CCN(C(=O)c3ccc(CS(=O)(=O)c4ccc(OC)cc4)o3)CC2)cc1`, the inhibition is 1.83%.
On the same count and under the same terms, then `COc1ccc(OC)c(NC(=O)CSc2nnc(Cn3c(=O)sc4ccccc43)n2C)c1`, with 2.36%.
